TWEAK Fn14 block = inhibitors of TWEAK-Fn14 signaling, primary screen, luciferase reporter cells, uHTS; TWEAK-stimulated Fn14 reporter cells, luciferase luminescence, 8 h; inhibition, % at 10 µM; hit rate 2% among 360,000; in the data active = inhibition above about 50%
PAX8 reporter = inhibitors of PAX8-driven TPO luciferase reporter, primary screen, RMG-I cells, single concentration | SteadyGlo, 24 h | hit rate 1.2% among 360,000 | inhibition, % at 12.6 µM;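 active = mean replicate inhibition at least 60% with every replicate also reaching 60%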;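 also: luciferase light reporting Pax8 driven TPO promoter activity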
TROY NFkB inh = inhibitors of TROY-driven NF-kB signaling, primary screen, Q293 LMP1-TROYcd cells, NF-kB luciferase, uHTS; Q293 LMP1-TROYcd NF-kB luciferase reporter, 4 h; inhibition, % at 10 µM; hit rate 0.98% among 360,000; AID 1347056, 2019;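 active = compounds whose plate-normalised and pattern-corrected inhibition of the luciferase reporter signal at the single screening dose is 50% or more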
EWS-Fli block = EWS/Fli-driven NR0B1 reporter inhibitors, primary screen, A673 cells, NR0B1 luciferase, luminescence, MLPCN library; inhibition, % at 12.6 µM; AID 651661, 2012; hit rate 0.67% among 350,000; viability-normalised;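 active = mean inhibition of at least 50% after viability correction, with every replicate also passing that limit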;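 also: firefly luciferase signal divided by Alamar Blue viability fluorescence both relative to DMSO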
LGR2 antag = inhibitors of bursicon-induced LGR2 CRE-luciferase signal, primary screen, cell-based, HEK293, CRE-luciferase reporter, bursicon stimulation | hit rate 0.35% among 380,000 | bursicon-stimulated, 4 h | AID 720647, 2013 | inhibition, % at 9.99 µM;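 active = drop in luminescence signal, shown as inhibition above about 50% in the replicate tests, limit read from the data, passing the limit was not always enough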;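 also: agonist challenge used bursicon conditioned medium at about half maximal strength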
Each line names hits and unclear results; the compound was inactive in the other large screens. Sampled rows, rich in hits. Any-hit rate of the full collection: about 2.8%.

C[C@H]1CCCCO[C@H](CN(C)Cc2ccc(C(=O)O)cc2)[C@@H](C)CN([C@@H](C)CO)C(=O)c2cc(NC(=O)c3ccccc3)ccc2O1	none (no result: TWEAK Fn14 block, TROY NFkB inh)
CC(C)(C)OC(=O)N1CCCC(C(=O)Nc2cccc(C(=O)NCCc3ccccc3)c2)C1 (stereo not given)	TWEAK Fn14 block 100
COc1ccc(S(=O)(=O)N[C@H]2C=C[C@@H](CC(=O)N3CCc4ccccc4C3)O[C@@H]2CO)cc1	none (no result: TWEAK Fn14 block, TROY NFkB inh)
O=C(c1[nH]ncc1-c1cccc(Br)c1)C1CO1 (stereo not given)	TWEAK Fn14 block 53.7
COc1ccc(-c2csc3ncn(Cc4ccccc4)c(=O)c23)cc1	TWEAK Fn14 block 91
C[C@@H]1CN([C@@H](C)CO)C(=O)c2cccc(NC(=O)CCCCCC(=O)Nc3ccccc3N)c2O[C@@H]1CN(C)C(=O)Nc1ccc2c(c1)OCO2	none (no result: TWEAK Fn14 block, TROY NFkB inh)
COc1ccccc1C=C1CCc2ccccc2C1=O	TWEAK Fn14 block 72
C[C@H](CO)N1C[C@H](C)[C@@H](CN(C)C(=O)Nc2ccc(F)cc2)Oc2c(cccc2N(C)C)C1=O	none (no result: TWEAK Fn14 block, TROY NFkB inh)
Cc1ccc(NC(=O)CSc2ccc(-c3ccc4c(c3)OCO4)nn2)cc1F	none (no result: PAX8 reporter, EWS-Fli block)
COc1ccc(-c2cn(CC[C@@H]3CC[C@@H](NC(=O)Cc4ccccn4)[C@@H](CO)O3)nn2)cc1	PAX8 reporter 62 (no result: TWEAK Fn14 block, TROY NFkB inh)
CCCc1[nH]c2ccc(C#N)cc2c1CCC	TROY NFkB inh 53.5
CNC(=O)c1c(O)c2cccc3c2n(c1=O)CC3	TWEAK Fn14 block 53.1 (no result: PAX8 reporter, TROY NFkB inh, EWS-Fli block, LGR2 antag)
CNC[C@H]1OCCCC[C@@H](C)Oc2ccc(NS(=O)(=O)c3ccc(C)cc3)cc2C(=O)N([C@@H](C)CO)C[C@@H]1C	none (no result: TWEAK Fn14 block, TROY NFkB inh)
CCCCOc1ccc(/C=C/C(=O)OCC(=O)N2CC(=O)Nc3ccccc32)cc1OCC	TWEAK Fn14 block 68.1
COc1ccc(OCCCC(=O)NCCc2ccc(OC)c(OC)c2)cc1	none
C[C@@H]1CN([C@@H](C)CO)C(=O)c2cc(NC(=O)Nc3ccc4c(c3)OCO4)ccc2O[C@@H]1CN(C)Cc1ccc(Cl)c(Cl)c1	none (no result: TWEAK Fn14 block, PAX8 reporter, TROY NFkB inh)
CCn1c(/C=C/c2cc(Br)ccc2O)nc2ccccc2c1=O	TWEAK Fn14 block 62.7
C/C=C/c1ccc([C@@H]2[C@@H](CO)N(C(=O)C3CC3)C23CN(C(=O)NC(C)C)C3)cc1	none (no result: TWEAK Fn14 block, PAX8 reporter, TROY NFkB inh)
COc1ccc(/C=C2\SC(=S)N(CCCC(=O)N3CCN(C)CC3)C2=O)cc1	none
Cc1ccc(-c2cnc3c(c2)C(=O)N([C@@H](C)CO)C[C@@H](C)[C@@H](CN(C)C(=O)Cc2ccccc2)O3)cc1	none (no result: TWEAK Fn14 block, PAX8 reporter, TROY NFkB inh)
C[C@@H]1CN([C@@H](C)CO)C(=O)c2cc(NC(=O)Nc3ccccc3)ccc2O[C@@H](C)CCCCO[C@H]1CN(C)C(=O)Cc1ccccc1	none (no result: TWEAK Fn14 block, TROY NFkB inh)
NC(=O)[C@H]1[C@@H]2C(=O)O[C@@H](c3ccccc3)[C@@H](c3ccccc3)N2[C@@H](c2ccccc2OCCO)[C@]12C(=O)Nc1ccc(C#CC3(O)CCCCCC3)cc12	PAX8 reporter 103 (no result: TWEAK Fn14 block, TROY NFkB inh, LGR2 antag)
O=S(=O)(Nc1ccc(O)c2ccccc12)c1cccs1	TWEAK Fn14 block 82
CCCCCCCCCCCCCCCC[n+]1ccc(C(N)=O)cc1	PAX8 reporter 111.3 (no result: EWS-Fli block)
CCNC(=O)[C@H]1[C@H](CO)[C@H]2Cn3c(ccc(-c4ccccc4F)c3=O)[C@H]2N1CC1CC1	none (no result: TWEAK Fn14 block, TROY NFkB inh)
COc1ccc(-c2cc(C(=O)N(C)Cc3cccc(OC)c3OC)c3ccccc3n2)cc1OC	none
COc1ccc(-c2cc(=O)oc3c(C)c(O)c(CN(C)C)cc23)cc1	TROY NFkB inh 60 (no result: EWS-Fli block, LGR2 antag)
CCOc1ccccc1-c1c2cc(O)c(=O)cc-2oc2cc(O)c(O)cc12	TWEAK Fn14 block 74.3 (no result: PAX8 reporter, EWS-Fli block, LGR2 antag)
O=c1oc2ccc(C#CC3(O)CCCCC3)cc2cc1-n1cc(-c2ccccn2)nn1	TWEAK Fn14 block 58.2
O=C(NCCc1ccccc1)C(c1cccs1)N(C(=O)CCl)c1ccc(Cl)cc1 (stereo not given)	TWEAK Fn14 block 64.2, PAX8 reporter 110.7 (no result: EWS-Fli block)
Cc1c(CN(C)C)c2c(n1Cc1ccccc1)C(=O)c1ccccc1-2	TWEAK Fn14 block 62 (no result: PAX8 reporter, EWS-Fli block)
COc1cc(/C=N/NC(=O)COc2ccc(Cl)cc2)ccc1OS(=O)(=O)c1ccc(C)cc1	none (no result: EWS-Fli block, LGR2 antag)
Cc1ccc(-n2ncc3c(=O)n(CC(=O)N4CCN(C(=O)c5ccco5)CC4)cnc32)cc1	PAX8 reporter 73
N#Cc1cc2c(nc1SCC(=O)N1CCCCC1)CCCCC2	TROY NFkB inh 56 (no result: EWS-Fli block, LGR2 antag)
COCC(=O)N1CC(=O)N2[C@@H](CO)[C@H](c3ccc(C#CC4CC4)cc3)[C@@H]2C1	none (no result: TWEAK Fn14 block, TROY NFkB inh)
CC(C)c1ccc(/C=C2\SC(=S)N(CCC(=O)N3CCCCC3CCO)C2=O)cc1 (stereo not given)	TWEAK Fn14 block 87.1, TROY NFkB inh 64.9 (no result: EWS-Fli block)
Cc1nnc(NC(=O)C2CCN(S(=O)(=O)c3cc([N+](=O)[O-])ccc3Cl)CC2)o1	none
O=C1COc2cc(S(=O)(=O)CCC(=O)N3CCCCC3)c(Cl)cc2N1	TWEAK Fn14 block 98
O=C(C[C@H]1C[C@@H]2c3cc(NC(=O)CC4CC4)ccc3O[C@@H]2[C@H](CO)O1)NCc1ccccc1F	none (no result: TWEAK Fn14 block, PAX8 reporter, TROY NFkB inh)
CCCc1[nH]c2ccc(C(=O)OC)cc2c1CCC	none
Cc1ccc(-c2ccc(C3[C@@H]4CN(S(=O)(=O)c5cccc(C)c5)C[C@H]3N4)cc2)cc1 (stereo not given in full)	none (no result: TWEAK Fn14 block, TROY NFkB inh, LGR2 antag)
CN1C(=O)c2cc(NC(=O)c3ccccc3F)ccc2OC[C@@H]2O[C@@H](CC(=O)NCc3ccc4c(c3)OCO4)CC[C@@H]21	none (no result: TWEAK Fn14 block, TROY NFkB inh)
O=C(CN1CCC(C(=O)c2ccc(Cl)cc2)CC1)Nc1ccc2c(c1)OCCO2	TWEAK Fn14 block 62 (no result: PAX8 reporter, EWS-Fli block, LGR2 antag)
Cc1noc(C)c1COc1cccc(C(=O)NCCc2c[nH]c3ccccc23)c1	EWS-Fli block 54.7
Clc1ccc(-c2csc(NNC3=NCCCCC3)n2)cc1	none (no result: EWS-Fli block, LGR2 antag)
CCCC(=O)Nc1ccc2c(c1)C(=O)N(C)C[C@@H](OC)[C@H](C)CN(Cc1cc(-c3ccccc3)on1)[C@H](C)CO2	none (no result: TWEAK Fn14 block, TROY NFkB inh)
O=C(C[C@@H]1CC[C@H]2[C@@H](COC[C@@H](O)CN2Cc2ccccc2)O1)NCCCN1CCOCC1	none (no result: TWEAK Fn14 block, TROY NFkB inh)
Cc1ccc2occ(/C=N/NC(=O)c3ccccc3Br)c(=O)c2c1	TWEAK Fn14 block 71
COc1ccc(CN(C)C[C@@H]2OCCCC[C@@H](C)Oc3ccc(NC(=O)Nc4ccc(F)cc4)cc3C(=O)N([C@H](C)CO)C[C@H]2C)cc1	PAX8 reporter 73 (no result: TWEAK Fn14 block, TROY NFkB inh)
C=CC[C@@H](CC(=O)N(CCO)Cc1ccccc1)C(=O)N[C@@H](COC(=O)[C@@H](CC=C)Cc1ccc(F)cc1)Cc1c[nH]c2ccccc12	TWEAK Fn14 block 57
